Data reported in patent US20150023943, “REF Nuclease for Site-Specific REF-Mediated DNA Cleavage” (Wisconsin Alumni Research Foundation, published 2015).

Biological target: T1, φW39 ΔN59 Ref (Bacteriophage phi W39)
T1 chain: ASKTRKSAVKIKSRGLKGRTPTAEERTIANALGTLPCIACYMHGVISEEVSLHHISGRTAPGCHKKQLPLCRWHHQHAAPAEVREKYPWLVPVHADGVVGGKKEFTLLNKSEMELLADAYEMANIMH
Assay: FP; Kd value only in FIG. 6C; 15 mM Mg acetate, pH 8.5, 25 C
Conditions: tags: expressed from pET21A with NdeI start Met; label: 5'-6FAM; ssDNA
Protocol: Ref proteins at 0.5-10,000 nM were incubated with 2 nM AJM25 71mer ssDNA or AJM25 annealed with AJG52 71mer to make a linear 71 bp dsDNA substrate in 25 mM Tris-acetate (pH 8.5), 3 mM potassium glutamate, 15 mM magnesium acetate, and 5% w/v glycerol at room temperature for 15 minutes. Fluorescence anisotropy (FA) was measured at 25° C., using a Tecan Infinite M1000 instrument with 470-nm excitation and 535-nm emission wavelengths for at least three replicates. The average FA values were plotted with one standard deviation of the mean shown as error. Prism software was used to convert FA values to the percent of DNA bound and apparent dissociation constants were determined using one-site, specific binding with Hill coefficient.

Sequence	binding signal
CAGAAGTAAGTTGGCCGCAGTGTTATCACTCATGGTTATGGCAGCACTGCATAATTCTCTTACTGTCATGC	40 fold reduction in affinity
